# According to PubChem BioAssay:
# Where “and” joins values, the source holds several entries; their conditions need not be identical. Equal values may be shown once. Records with an inconclusive call do not appear. Calls of active or inactive are those of the source.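 The calls were made as follows, unless noted: active = compounds killing one labelled cell type while sparing the other, by normalised counts and ratio limits, not self-fluorescent; inactive = the rest.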
# Legend:
# [1] = differential killing of epithelial or mesenchymal cells, primary screen, imaging, PC-3E GFP, TEM4-18 mCherry, co-culture (AID 1345086); settings: imaging cell counts, at 1 µM; for red/green cell ratio (normalised): actives lie on both sides, counts scaled to control wells, 1 = unselective;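 as to all read-outs here: cells exposed to compound for 72 h before imaging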;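 as to red/green cell ratio (normalised): normalised mesenchymal count divided by normalised epithelial count so high means epithelial killing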
# [2] = system: Aerobactin synthetase IucA (Klebsiella pneumoniae); assay: IucA aerobactin synthetase inhibitors, biochemical, Tocris library, absorbance (AID 1345561; call rule not given here;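 also: 100% = enzyme without compound and 0% = no enzyme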); settings: purified IucA enzyme assay, absorbance (OD) read-out; stronger effect = lower value;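 tested at 8 µM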
# [3] = growth inhibition of DIPG glioma cells, dose response, cell-based, SU-DIPG-XVII, MIPE5.0, CellTiter-Glo, qHTS (AID 1347060; cut-off not given, nearly all actives have AC50 up to about 26 µM;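 as to AC50: cells exposed to compound for 48 hours before viability readout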); settings: SU-DIPG-XVII viability, CellTiter-Glo ATP luminescence
# [4] = growth inhibition of DIPG glioma cells, dose response, cell-based, SU-DIPG-XIII, MIPE5.0, CellTiter-Glo, qHTS (AID 1347064; cut-off not given, nearly all actives have AC50 up to about 23 µM;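 as to AC50: cells exposed to compound for 48 hours before the viability read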); settings: SU-DIPG-XIII viability, CellTiter-Glo ATP luminescence
# [5] = growth inhibition of DIPG glioma cells, dose response, cell-based, SU-DIPG-XIII, MIPE4.0, CellTiter-Glo, qHTS (AID 1347061; cut-off not given, nearly all actives have AC50 up to about 37 µM;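 also: cells exposed to compound for 48 hours before readout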); settings: SU-DIPG-XIII viability, CellTiter-Glo ATP luminescence
# [6] = growth inhibition of DIPG glioma cells, dose response, cell-based, JHH-DIPG-1, MIPE4.0, CellTiter-Glo, qHTS (AID 1347062; cut-off not given, nearly all actives have AC50 up to about 27 µM;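 as to AC50: cells exposed to compound for two days before readout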); settings: JHH-DIPG-1 viability, CellTiter-Glo ATP luminescence
# [7] = growth inhibition of DIPG glioma cells, dose response, cell-based, SU-DIPG-IV, MIPE4.0, CellTiter-Glo, qHTS (AID 1347063; cut-off not given, nearly all actives have AC50 up to about 30 µM;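 also: compound exposure lasted 48 hours before the viability readout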); settings: SU-DIPG-IV viability, CellTiter-Glo ATP luminescence
# [8] = measured here: epithelial PC-3E GFP cell survival
# [9] = measured here: mesenchymal TEM4-18 mCherry cell survival
smiles,measurement,setting,value
COC(=O)Nc1nc2ccc(C(=O)c3cccs3)cc2[nH]1,red/green cell ratio (normalised),[1],1.09 (inactive)
same,normalised cell number,[1]; [8],0.15
same,normalised cell number,[1]; [9],0.17
same,remaining activity,[2],122% (inactive)
same,AC50,[3],0.148 µM (active)
same,AC50,[4],0.833 µM (active)
NS(=O)(=O)c1cc2c(cc1Cl)NC(C1CC3C=CC1C3)NS2(=O)=O (configuration not stated),red/green cell ratio (normalised),[1],1.29 (inactive)
same,normalised cell number,[1]; [8],0.95
same,normalised cell number,[1]; [9],1.23
same,remaining activity,[2],94.1% (inactive)
CCN(CC)CCOCCOC(=O)C1(c2ccccc2)CCCC1,red/green cell ratio (normalised),[1],1.27 (inactive)
same,normalised cell number,[1]; [8],1
same,normalised cell number,[1]; [9],1.28
same,remaining activity,[2],92.5% (inactive)
COc1ccc(CCN2CCC(Nc3nc4ccccc4n3Cc3ccc(F)cc3)CC2)cc1,red/green cell ratio (normalised),[1],1.02 (inactive)
same,normalised cell number,[1]; [8],1.09
same,normalised cell number,[1]; [9],1.11
same,remaining activity,[2],97.7% (inactive)
O=c1c(-c2ccc(O)cc2)coc2cc(O)cc(O)c12,red/green cell ratio (normalised),[1],0.95 (inactive)
same,normalised cell number,[1]; [8],0.96
same,normalised cell number,[1]; [9],0.91
same,remaining activity,[2],121% (inactive)
same,outcome,[5],inactive
same,outcome,[6],inactive
same,outcome,[7],inactive
same,outcome,[4],inactive
COC(=O)Nc1nc2ccc(S(=O)c3ccccc3)cc2[nH]1 (configuration not stated),red/green cell ratio (normalised),[1],0.97 (inactive)
same,normalised cell number,[1]; [8],0.97
same,normalised cell number,[1]; [9],0.95
same,AC50,[3],18.6 µM (active)
c1ccc(CN(CC2=NCCN2)c2ccccc2)cc1,red/green cell ratio (normalised),[1],1.08 (inactive)
same,normalised cell number,[1]; [8],1.24
same,normalised cell number,[1]; [9],1.34
same,remaining activity,[2],98.2% (inactive)
COc1ccc2[nH]cc(CCNC(C)=O)c2c1,red/green cell ratio (normalised),[1],1.02 (inactive)
same,normalised cell number,[1]; [8],0.84
same,normalised cell number,[1]; [9],0.86
same,remaining activity,[2],102% (inactive)
same,outcome,[3],inactive
same,outcome,[5],inactive
same,outcome,[6],inactive
same,outcome,[4],inactive
CN(C)CCc1c[nH]c2ccc(CS(=O)(=O)N3CCCC3)cc12,red/green cell ratio (normalised),[1],1.06 (inactive)
same,normalised cell number,[1]; [8],0.96
same,normalised cell number,[1]; [9],1.02
same,outcome,[3],inactive
same,outcome,[5],inactive
same,outcome,[6],inactive
Cc1ccc(C(=O)Nc2ccc(S(=O)(=O)O)c3cc(S(=O)(=O)O)cc(S(=O)(=O)O)c23)cc1NC(=O)c1cccc(NC(=O)Nc2cccc(C(=O)Nc3cc(C(=O)Nc4ccc(S(=O)(=O)O)c5cc(S(=O)(=O)O)cc(S(=O)(=O)O)c45)ccc3C)c2)c1,red/green cell ratio (normalised),[1],1.23 (inactive) and 0.9 (inactive)
same,normalised cell number,[1]; [8],0.96 and 1.07
same,normalised cell number,[1]; [9],1.17 and 0.97
same,remaining activity,[2],38.8% (active)
same,AC50,[3],14.4 µM (active)
same,outcome,[4],inactive
CC(C)NCC(O)c1ccc2ccccc2c1 (configuration not stated),red/green cell ratio (normalised),[1],1.02 (inactive)
same,normalised cell number,[1]; [8],1.05
same,normalised cell number,[1]; [9],1.07
same,remaining activity,[2],94.1% (inactive)
COCCCOc1cc(C[C@@H](C[C@H](N)[C@@H](O)C[C@H](C(=O)NCC(C)(C)C(N)=O)C(C)C)C(C)C)ccc1OC,red/green cell ratio (normalised),[1],0.98 (inactive)
same,normalised cell number,[1]; [8],0.98
same,normalised cell number,[1]; [9],0.96
same,outcome,[3],inactive
same,outcome,[5],inactive
same,outcome,[6],inactive
CC1=NN(c2ccccc2)C(=O)C1,red/green cell ratio (normalised),[1],0.88 (inactive)
same,normalised cell number,[1]; [8],1.15
same,normalised cell number,[1]; [9],1.01
same,remaining activity,[2],85.6% (inactive)
same,outcome,[3],inactive
same,outcome,[5],inactive
same,outcome,[6],inactive
same,outcome,[7],inactive
same,outcome,[4],inactive
O=C1CCc2cc(OCCCCc3nnnn3C3CCCCC3)ccc2N1,red/green cell ratio (normalised),[1],1.09 (inactive)
same,normalised cell number,[1]; [8],0.86
same,normalised cell number,[1]; [9],0.94
same,remaining activity,[2],118% (inactive)
same,outcome,[3],inactive
same,outcome,[5],inactive
same,outcome,[6],inactive
same,outcome,[7],inactive
same,outcome,[4],inactive
CN1CCN2c3ccccc3Cc3ccccc3C2C1 (configuration not stated),red/green cell ratio (normalised),[1],1.03 (inactive)
same,normalised cell number,[1]; [8],1.24
same,normalised cell number,[1]; [9],1.28
same,remaining activity,[2],115% (inactive)
same,outcome,[5],inactive
same,outcome,[6],inactive
same,outcome,[7],inactive
O=c1c(O)c(-c2ccc(O)c(O)c2)oc2cc(O)cc(O)c12,red/green cell ratio (normalised),[1],0.91 (inactive)
same,normalised cell number,[1]; [8],1.15
same,normalised cell number,[1]; [9],1.04
same,remaining activity,[2],113% (inactive)
same,outcome,[3],inactive
same,outcome,[4],inactive
CC1(C)NC(=O)N(c2ccc([N+](=O)[O-])c(C(F)(F)F)c2)C1=O,red/green cell ratio (normalised),[1],1.15 (inactive)
same,normalised cell number,[1]; [8],1.25
same,normalised cell number,[1]; [9],1.43
same,remaining activity,[2],120% (inactive)
same,outcome,[6],inactive
same,outcome,[7],inactive
same,outcome,[4],inactive
Fc1ccc(C(c2ccc(F)cc2)N2CCN(C/C=C/c3ccccc3)CC2)cc1,red/green cell ratio (normalised),[1],1.11 (inactive)
same,normalised cell number,[1]; [8],0.86
same,normalised cell number,[1]; [9],0.95
same,remaining activity,[2],105% (inactive)
same,outcome,[5],inactive
Cc1cc(C(C)(C)C)c(O)c(C)c1CC1=NCCN1,red/green cell ratio (normalised),[1],0.88 (inactive)
same,normalised cell number,[1]; [8],1.08
same,normalised cell number,[1]; [9],0.96
same,remaining activity,[2],99.4% (inactive)
same,outcome,[3],inactive
same,outcome,[5],inactive
same,outcome,[7],inactive
same,outcome,[4],inactive
CN1CCC[C@@H]1CCO[C@](C)(c1ccccc1)c1ccc(Cl)cc1,red/green cell ratio (normalised),[1],1.23 (inactive)
same,normalised cell number,[1]; [8],1.06
same,normalised cell number,[1]; [9],1.3
same,remaining activity,[2],109% (inactive)
same,outcome,[5],inactive
CC(=O)Nc1ccc(O)cc1,red/green cell ratio (normalised),[1],1.05 (inactive)
same,normalised cell number,[1]; [8],1.11
same,normalised cell number,[1]; [9],1.16
same,remaining activity,[2],121% (inactive)
same,outcome,[5],inactive
same,outcome,[6],inactive
O=C(c1ccc(F)cc1)C1CCN(CCn2c(=O)[nH]c3ccccc3c2=O)CC1,red/green cell ratio (normalised),[1],0.88 (inactive)
same,normalised cell number,[1]; [8],0.99
same,normalised cell number,[1]; [9],0.88
same,remaining activity,[2],124% (inactive)
same,outcome,[5],inactive
same,outcome,[6],inactive
same,outcome,[7],inactive
Cc1cc2c(C(C)C)c(O)c(O)c(C=O)c2c(O)c1-c1c(C)cc2c(C(C)C)c(O)c(O)c(C=O)c2c1O,red/green cell ratio (normalised),[1],0.91 (inactive)
same,normalised cell number,[1]; [8],1.04
same,normalised cell number,[1]; [9],0.95
same,remaining activity,[2],103% (inactive)
same,AC50,[3],7.42 µM (active)
same,AC50,[5],23.5 µM (active)
same,AC50,[6],18.7 µM (active)
same,AC50,[7],18.7 µM (active)
same,AC50,[4],10.5 µM (active)
